Test results from PubChem BioAssay (EPA / NIEHS).
The source made the active and inactive calls. How the source made its calls: active means hit-call score of the fitted dose curve at least 0.9, where 1 is the maximum; inactive means score below 0.9.

Target: Hepatocyte nuclear factor 3-beta (Homo sapiens) (UniProt Q9Y261)
Experiment: ATG_FoxA2_CIS: Attagene CIS-FACTORIAL HepG2 Assay for human Forkhead box A2 (FOXA2) (AID 2282942)
Conditions: HepG2 cis-reporter transcription factor activity, 24 h; actives raise or lower the signal
In short: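 Reporter transcript induction is measured by fluorescence after capillary electrophoresis of RT-PCR products from HepG2 cells exposed 24 h. Cis-regulated reporter units report endogenous factor activity; curves fitted both directions against DMSO.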

Chain of Hepatocyte nuclear factor 3-beta (Homo sapiens) (Q9Y261 whole entry, looked up): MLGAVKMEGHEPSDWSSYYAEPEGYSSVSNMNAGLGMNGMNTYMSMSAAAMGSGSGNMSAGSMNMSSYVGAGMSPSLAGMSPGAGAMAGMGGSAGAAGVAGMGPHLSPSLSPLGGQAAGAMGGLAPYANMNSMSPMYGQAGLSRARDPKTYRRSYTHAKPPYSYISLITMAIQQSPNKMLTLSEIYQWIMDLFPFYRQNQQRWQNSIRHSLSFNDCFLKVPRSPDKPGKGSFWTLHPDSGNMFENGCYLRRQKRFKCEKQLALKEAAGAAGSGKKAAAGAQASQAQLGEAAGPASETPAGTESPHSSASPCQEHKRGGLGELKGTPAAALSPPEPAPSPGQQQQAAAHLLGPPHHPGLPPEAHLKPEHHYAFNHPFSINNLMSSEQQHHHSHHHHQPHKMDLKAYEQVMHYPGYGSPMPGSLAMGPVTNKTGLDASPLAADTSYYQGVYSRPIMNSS

Row | Structure (SMILES) | outcome
1 | c1ccc2c(c1)sc1ccccc12 | inactive
2 | Nc1ccc(Cl)cc1 | inactive
3 | Nc1ccc2ccccc2c1 | inactive
4 | Nc1ccc([N+](=O)[O-])cc1Cl | inactive
5 | CCOP(=S)(OCC)SCSCC | inactive
6 | CCOP(=S)(S)OCC | inactive
7 | OCC(F)(F)OC(F)(F)C(F)(F)OC(F)(F)C(F)(F)OC(F)(F)F | inactive
8 | O=C(O)C(F)(F)C(F)(F)C(=O)O | inactive
9 | Cc1cc(C)c(C(=O)P(=O)(c2ccccc2)c2ccccc2)c(C)c1 | inactive
10 | CC(C)(C)OOC(C)(C)C | inactive
11 | Cn1[nH]nnc1=S | inactive
12 | CCOP(=S)(Oc1ccc([N+](=O)[O-])cc1)c1ccccc1 (stereo unspecified) | inactive
13 | FC(F)(F)C(F)(C(F)(F)F)C(F)(F)C(F)(F)CC1CO1 (stereo unspecified) | inactive
14 | CCOC(=O)c1ccccc1N | inactive
15 | Oc1ccccc1Br | inactive
16 | CCOc1ccc(C(C)(C)COCc2cccc(Oc3ccccc3)c2)cc1 | inactive
17 | CCCCc1ccccc1 | inactive
18 | CC1=C(C(=O)Nc2ccccc2)S(=O)(=O)CCO1 | inactive
19 | ClC(Cl)=C(c1ccc(Cl)cc1)c1ccccc1Cl | inactive
20 | CCCCC(CC)COC(=O)c1c(Br)c(Br)c(Br)c(Br)c1C(=O)OCC(CC)CCCC (stereo unspecified) | inactive

Row | Structure (SMILES) | outcome
21 | OCC(F)(F)OC(F)(F)C(F)(F)OC(F)(F)C(F)(F)OC(F)(F)CO | inactive
22 | COP(=O)(O)OC | inactive
23 | Clc1ccc(Oc2ccccc2)cc1 | inactive
24 | N#Cc1ccc(O)cc1 | inactive
25 | O=C(O)C1C(C(=O)O)C2(Cl)C(Cl)=C(Cl)C1(Cl)C2(Cl)Cl (stereo unspecified) | inactive
26 | CC(O)C#N (stereo unspecified) | inactive
27 | CCN(CC)c1ccccc1 | inactive
28 | CC(C)Nc1ccc(Nc2ccccc2)cc1 | inactive
29 | OCC1CO1 (stereo unspecified) | inactive
30 | CCCCC(CC)COP(=O)(Oc1ccccc1)Oc1ccccc1 (stereo unspecified) | inactive
31 | CCCCCCCc1ccc(O)cc1 | inactive
32 | ClC(Cl)c1ccccc1 | inactive
33 | COP(N)(=S)OC | inactive
34 | CCCCN(CCCC)N=O | inactive
35 | CC(C)(C)N(NC(=O)c1ccc(Cl)cc1)C(=O)c1ccccc1 | inactive
36 | c1ccc2c(c1)Nc1ccccc1S2 | inactive
37 | O=P(Oc1ccccc1)(Oc1ccccc1)Oc1ccccc1 | inactive
38 | CCNc1nc(Cl)nc(NC(C)(C)C)n1 | inactive
39 | O=NN1CCCC1 | inactive

System: not listed separately
Experiment: ATG_FoxO_CIS: Attagene CIS-FACTORIAL HepG2 Assay for human Forkhead box O (FoxO) (AID 2282943)
Conditions: HepG2 Attagene cis-reporter, FoxO element, mRNA; actives raise or lower the signal
In short: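 Values reflect reporter mRNA induction or loss in HepG2 cells 24 h post-dosing, fitted bidirectionally with DMSO as negative control and baseline. Detection used RT-PCR and fluorescence capillary electrophoresis.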

Row | Structure (SMILES) | outcome | AC50
40 | c1ccc2c(c1)sc1ccccc12 | inactive | –
41 | Nc1ccc(Cl)cc1 | inactive | –
42 | Nc1ccc2ccccc2c1 | inactive | –
43 | Nc1ccc([N+](=O)[O-])cc1Cl | inactive | –
44 | CCOP(=S)(OCC)SCSCC | inactive | –
45 | CCOP(=S)(S)OCC | inactive | –
46 | OCC(F)(F)OC(F)(F)C(F)(F)OC(F)(F)C(F)(F)OC(F)(F)F | inactive | –
47 | O=C(O)C(F)(F)C(F)(F)C(=O)O | inactive | –
48 | Cc1cc(C)c(C(=O)P(=O)(c2ccccc2)c2ccccc2)c(C)c1 | inactive | –
49 | CC(C)(C)OOC(C)(C)C | inactive | –
50 | Cn1[nH]nnc1=S | inactive | –
51 | CCOP(=S)(Oc1ccc([N+](=O)[O-])cc1)c1ccccc1 (stereo unspecified) | inactive | –
52 | FC(F)(F)C(F)(C(F)(F)F)C(F)(F)C(F)(F)CC1CO1 (stereo unspecified) | inactive | –
53 | CCOC(=O)c1ccccc1N | inactive | –
54 | Oc1ccccc1Br | inactive | –
55 | CCOc1ccc(C(C)(C)COCc2cccc(Oc3ccccc3)c2)cc1 | inactive | –
56 | CCCCc1ccccc1 | inactive | –
57 | CC1=C(C(=O)Nc2ccccc2)S(=O)(=O)CCO1 | inactive | –
58 | ClC(Cl)=C(c1ccc(Cl)cc1)c1ccccc1Cl | – | 160 µM (active)
59 | CCCCC(CC)COC(=O)c1c(Br)c(Br)c(Br)c(Br)c1C(=O)OCC(CC)CCCC (stereo unspecified) | inactive | –

Row | Structure (SMILES) | outcome | AC50
60 | OCC(F)(F)OC(F)(F)C(F)(F)OC(F)(F)C(F)(F)OC(F)(F)CO | inactive | –
61 | COP(=O)(O)OC | inactive | –
62 | Clc1ccc(Oc2ccccc2)cc1 | inactive | –
63 | N#Cc1ccc(O)cc1 | inactive | –
64 | O=C(O)C1C(C(=O)O)C2(Cl)C(Cl)=C(Cl)C1(Cl)C2(Cl)Cl (stereo unspecified) | inactive | –
65 | CC(O)C#N (stereo unspecified) | inactive | –
66 | CCN(CC)c1ccccc1 | inactive | –
67 | CC(C)Nc1ccc(Nc2ccccc2)cc1 | inactive | –
68 | OCC1CO1 (stereo unspecified) | inactive | –
69 | CCCCC(CC)COP(=O)(Oc1ccccc1)Oc1ccccc1 (stereo unspecified) | inactive | –
70 | CCCCCCCc1ccc(O)cc1 | inactive | –
71 | ClC(Cl)c1ccccc1 | inactive | –
72 | COP(N)(=S)OC | inactive | –
73 | CCCCN(CCCC)N=O | inactive | –
74 | CC(C)(C)N(NC(=O)c1ccc(Cl)cc1)C(=O)c1ccccc1 | inactive | –
75 | c1ccc2c(c1)Nc1ccccc1S2 | inactive | –
76 | O=P(Oc1ccccc1)(Oc1ccccc1)Oc1ccccc1 | inactive | –
77 | CCNc1nc(Cl)nc(NC(C)(C)C)n1 | inactive | –
78 | O=NN1CCCC1 | inactive | –

System: not listed separately
Experiment: ATG_GATA_CIS: Attagene CIS-FACTORIAL HepG2 Assay for human GATA Binding Protein (AID 2282944)
Conditions: HepG2 GATA cis-element reporter, Attagene multiplex mRNA; actives raise or lower the signal
In short: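 DMSO serves as negative control and baseline for bidirectional fitting of reporter mRNA changes. HepG2 cells bearing transiently transfected cis-promoter reporters were exposed 24 h; transcripts detected via RT-PCR and capillary electrophoresis.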

Row | Structure (SMILES) | outcome | AC50
79 | c1ccc2c(c1)sc1ccccc12 | inactive | –
80 | Nc1ccc(Cl)cc1 | inactive | –
81 | Nc1ccc2ccccc2c1 | inactive | –
82 | Nc1ccc([N+](=O)[O-])cc1Cl | inactive | –
83 | CCOP(=S)(OCC)SCSCC | inactive | –
84 | OCC(F)(F)OC(F)(F)C(F)(F)OC(F)(F)C(F)(F)OC(F)(F)F | inactive | –
85 | O=C(O)C(F)(F)C(F)(F)C(=O)O | inactive | –
86 | Cc1cc(C)c(C(=O)P(=O)(c2ccccc2)c2ccccc2)c(C)c1 | – | 54.9 µM (active)
87 | Cn1[nH]nnc1=S | inactive | –
88 | CCOP(=S)(Oc1ccc([N+](=O)[O-])cc1)c1ccccc1 (stereo unspecified) | inactive | –
89 | FC(F)(F)C(F)(C(F)(F)F)C(F)(F)C(F)(F)CC1CO1 (stereo unspecified) | inactive | –
90 | CCOC(=O)c1ccccc1N | inactive | –
91 | CCOc1ccc(C(C)(C)COCc2cccc(Oc3ccccc3)c2)cc1 | inactive | –
92 | CCCCc1ccccc1 | inactive | –
93 | CC1=C(C(=O)Nc2ccccc2)S(=O)(=O)CCO1 | inactive | –
94 | CCCCC(CC)COC(=O)c1c(Br)c(Br)c(Br)c(Br)c1C(=O)OCC(CC)CCCC (stereo unspecified) | inactive | –
95 | COP(=O)(O)OC | inactive | –
96 | Clc1ccc(Oc2ccccc2)cc1 | inactive | –
97 | N#Cc1ccc(O)cc1 | inactive | –
98 | CC(O)C#N (stereo unspecified) | inactive | –
99 | CCN(CC)c1ccccc1 | inactive | –
100 | CCCCC(CC)COP(=O)(Oc1ccccc1)Oc1ccccc1 (stereo unspecified) | inactive | –
101 | CCCCCCCc1ccc(O)cc1 | inactive | –
102 | ClC(Cl)c1ccccc1 | inactive | –
103 | COP(N)(=S)OC | inactive | –
104 | CC(C)(C)N(NC(=O)c1ccc(Cl)cc1)C(=O)c1ccccc1 | inactive | –
105 | O=P(Oc1ccccc1)(Oc1ccccc1)Oc1ccccc1 | inactive | –
106 | CCNc1nc(Cl)nc(NC(C)(C)C)n1 | inactive | –
